SW480 rereplic = A quantitative high throughput screen for small molecules that induce DNA re-replication in SW480 colon adenocarcinoma cells; SW480 DNA re-replication, Hoechst DNA content imaging, 48 h; Potency, µM (titrated, usually from 46.1 µM), most hits filed as activators; 340,000 tested, 1.8% active; note: nearly all actives have a fitted effect of over 55% in size
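Cells (250 per well) received 23 nL compound or DMSO by pin tool and were kept 48 hr at 37 C, 5% CO2. Nuclei were then stained with Hoechst for 40 min and scanned for DNA content.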
KB-V1 cytotox = qHTS assay for MDR1-selective chemotherapeutics: Primary screen using the drug-selected MDR subline cells KB-V1 | KB-V1 MDR cells viability, CellTiter-Glo, 72 h | Potency, µM (series often up to 46.1 µM), usual class: cytotoxic | 400,000 tested, 3.4% active | AID 1347076, 2019; note: nearly all actives have a fitted effect of over 60% in size
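Potencies derive from concentration-effect curves fitted to normalized luminescence (CellTiter-Glo) of KB-V1 cells treated for 72 h at 37 degrees C in phenol-red-free DMEM containing 10% FBS.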
ELG1 repair inh = qHTS screen for small molecules that inhibit ELG1-dependent DNA repair in human embryonic kidney (HEK293T) cells expressing luciferase-tagged ELG1; Potency, µM (highest dose often 46.1 µM), usual class: inhibitors; 330,000 tested, 2.3% active; AID 504467, 2011; HEK293T ELG1-luciferase reporter, luminescence, 16 h; DNA damage induced by 5-fluorouridine; note: nearly all actives have a fitted effect of over 55% in size
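5-Fluorouridine DNA damage + compound/DMSO, 2,000 cells/well, 16 h, 37 °C/5% CO2. ONE-Glo, 30 min RT, luminescence. Readout = decrease in reporter signal.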
MCF10A rereplic = A quantitative high throughput screen for small molecules that induce DNA re-replication in MCF 10a normal breast cells. AID 624296, 2012. 350,000 tested, 2.9% active. MCF 10A DNA re-replication, Hoechst nuclear intensity, 48 h. Potency, µM (highest dose often 46.1 µM), hits mostly activators; note: nearly all actives have a fitted effect of over 50% in size
KB-3-1 cytotox = qHTS assay for MDR1-selective chemotherapeutics: Primary screen using the parental adenocarcinoma cell KB-3-1; KB-3-1 viability, CellTiter-Glo ATP luminescence, 72 h; Potency, µM (highest dose often 46.1 µM), usual class: cytotoxic; 400,000 tested, 1.4% active; note: nearly all actives have a fitted effect of over 60% in size
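Parental KB-3-1 viability, qHTS format: 72 h compound exposure, 37 °C; CellTiter-Glo; media-only wells and DMSO plates as controls; concentration-effect fits on corrected data.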
Each line names hits and unclear results; the compound was inactive in the other large screens. Sampled rows, rich in hits. Any-hit rate of the full collection: about 8.1%. Calls come from the whole dose curve; as a rule, active = well fitted curve in the direction sought with a large enough effect; inconclusive = small, poorly fitted or top-dose-only effect, or another doubt; inactive = no such curve, though single readings can be large; an effect the other way counts as inactive or inconclusive.

Cc1cccc2cc(CN(C(=S)NCC(C)C)C3CCCC3)c(=O)[nH]c12	KB-V1 cytotox inconclusive
CCOC(=O)c1c(NC(=O)N/N=C/c2ccccc2OCC)sc(C(C)=O)c1C	KB-V1 cytotox inconclusive, MCF10A rereplic inconclusive, KB-3-1 cytotox 16µM
O=c1[nH]c(C2CCN(S(=O)(=O)c3ccc(F)cc3)CC2)nc2c1nnn2Cc1ccc2c(c1)OCCO2	ELG1 repair inh 25.9µM
COc1cc(N=C2C(=O)N3c4c(cccc42)C(C)=CC3(C)C)cc(OC)c1	SW480 rereplic 21µM, KB-V1 cytotox inconclusive
CCOc1ccccc1C(=O)OCC(=O)Nc1cccc(S(=O)(=O)NC2=NCCCCC2)c1	none (no result: ELG1 repair inh)
Cc1noc(C)c1-c1ccc2nc[nH]c(=O)c2c1	KB-V1 cytotox inconclusive, KB-3-1 cytotox 13µM (no result: ELG1 repair inh)
O=[N+]([O-])c1ccc(CN2CC(N3CCCC3)CS2(=O)=O)cc1 (stereo not drawn)	none (no result: SW480 rereplic, ELG1 repair inh, MCF10A rereplic)
CCOC(=O)CCC(NC(=O)c1ccc(Nc2nc3ccccc3nc2C(=O)OCC)cc1)C(=O)OCC (stereo not drawn)	KB-V1 cytotox 9.2µM (no result: ELG1 repair inh)
O=C(Nc1nccs1)C1CCCN(S(=O)(=O)c2cccc3cccnc23)C1 (stereo not drawn)	ELG1 repair inh 23µM
O=C(Nc1ccc(Cl)c(Cl)c1)OCc1cccnc1	KB-V1 cytotox inconclusive, ELG1 repair inh inconclusive, MCF10A rereplic inconclusive
COc1cc(/C=N/Nc2nc3ccccc3[nH]2)ccc1O	KB-V1 cytotox 18µM, ELG1 repair inh inconclusive
CC(C)C(=O)N1CCN(c2ccc(NC(=O)c3cccs3)cc2)CC1	ELG1 repair inh inconclusive
CC(C)Cn1c(=S)[nH]c2cc(C(=O)NCc3ccccc3F)ccc2c1=O	KB-V1 cytotox inconclusive, MCF10A rereplic 15µM
Cc1nc2c(c(=O)n1CCC1=CCCCC1)c1nc3ccccc3nc1n2/N=C/c1ccco1	KB-V1 cytotox inconclusive, ELG1 repair inh 5.2µM, MCF10A rereplic inconclusive
O=C(Nc1ccc(F)cc1)N1CCN(c2ccc3nnc(-c4ccc(F)cc4)n3n2)CC1	ELG1 repair inh 7.3µM
CCNC(=O)CCC(=O)Nc1cc(Cl)ccc1C	none
O=C(COC(=O)c1cncc(Br)c1)Nc1ccc(F)c(F)c1F	ELG1 repair inh inconclusive
Cc1cc(C)c(NC(=O)COC(=O)c2cccc3c2C(=O)c2ccccc2C3=O)c(C)c1	KB-V1 cytotox inconclusive, ELG1 repair inh 13µM, MCF10A rereplic inconclusive, KB-3-1 cytotox inconclusive
COc1cc2c(C(=O)NCCN(C)C)cn(CC(C)C)c(=O)c2cc1OC	ELG1 repair inh inconclusive
Cc1cc(Nc2ccccc2C(=O)O)n(-c2cccc(Cl)c2)n1	SW480 rereplic 5.17µM
Cc1oc2c(c1C(=O)c1ccc(Cl)cc1)C(=O)C(=O)c1ccccc1-2	KB-V1 cytotox 16.4µM, MCF10A rereplic 7.31µM, KB-3-1 cytotox inconclusive
CCCS(=O)(=O)N1CCC(N2CCN(Cc3ccc(C)cc3)C(=O)C2=O)CC1	KB-V1 cytotox inconclusive (no result: SW480 rereplic, ELG1 repair inh, MCF10A rereplic)
COC(=O)c1c(NC(=O)CN2CCN(C(=O)c3ccco3)CC2)c2cc(C)ccc2n1C	ELG1 repair inh 21µM
O=[N+]([O-])c1ccc(Sc2nnnn2-c2ccccc2)c(Cl)c1	SW480 rereplic inconclusive, KB-V1 cytotox inconclusive, MCF10A rereplic 4.1µM, KB-3-1 cytotox inconclusive
Cc1nnc2c3ccccc3nc(N3CCN(c4ccccc4)CC3)n12	none (no result: SW480 rereplic, ELG1 repair inh, MCF10A rereplic)
CCNc1nc(SCCOc2ccc(C)cc2)nc(N(C)C)n1	KB-V1 cytotox inconclusive, MCF10A rereplic inconclusive, KB-3-1 cytotox inconclusive
CCOc1ccc2c(c1)[nH]c(=S)n2C	ELG1 repair inh inconclusive
CN1CCN(S(=O)(=O)c2ccc(N(C)Cc3c(F)cccc3Cl)nc2)CC1	MCF10A rereplic inconclusive
COc1ccc(N/C=C/c2nc(SC)nnc2C)cc1	SW480 rereplic 15µM, MCF10A rereplic inconclusive
CCOC(=O)c1c(NC(=O)CCCOc2ccc(C(C)(C)C)cc2)sc2c1CCC2	none (no result: SW480 rereplic, ELG1 repair inh, MCF10A rereplic)
Cc1nc2c(O)c3c(c(O)c2nc1C)C1C=CC3CC1	SW480 rereplic 3.26µM, KB-V1 cytotox inconclusive, MCF10A rereplic 5.17µM (no result: ELG1 repair inh)
O=C(CN1C(=O)/C(=C\c2ccccc2Cl)Sc2ccccc21)NCCCN1CCOCC1	SW480 rereplic 18µM, MCF10A rereplic 18µM
CCOC(=O)c1sc2nc(C(C)C)c3c(c2c1N)CCC3	SW480 rereplic 18.4µM, KB-V1 cytotox inconclusive, MCF10A rereplic 3.66µM
CCN(CC)S(=O)(=O)c1cccc(C(=O)N[C@H](C(=O)Nc2nc3ccccc3s2)C(C)C)c1	none
O=C(N/N=C/c1sc(N2CCOCC2)nc1-c1ccccc1)c1ccccc1F	ELG1 repair inh inconclusive, MCF10A rereplic inconclusive
OCCN1CCN(Cc2cc(Cl)c3cccnc3c2O)CC1	SW480 rereplic 3.3µM, KB-V1 cytotox 5.8µM, MCF10A rereplic inconclusive, KB-3-1 cytotox inconclusive
O=C(N/C(C(=O)N1CCOCC1)=C(\Sc1ncccn1)c1ccccc1)c1ccccc1	ELG1 repair inh 23µM
CCOC(=O)N1CCN(CC(=O)Nc2c(C(=O)OC)[nH]c3ccccc23)CC1	KB-V1 cytotox inconclusive, ELG1 repair inh inconclusive, MCF10A rereplic 5.8µM
Cn1c(SCC(=O)NCCC2=CCCCC2)nnc1C(F)(F)F	none (no result: SW480 rereplic, ELG1 repair inh, MCF10A rereplic)
CCN(Cc1ccccc1)C(=O)CN1C(=O)COc2ccc(S(=O)(=O)N(CC)CC)cc21	none (no result: SW480 rereplic, ELG1 repair inh, MCF10A rereplic)
Cn1c(SCC(=O)NCC2CCCO2)nnc1-c1cccc(NC(=O)c2ccccc2F)c1 (stereo not drawn)	none
CN1CCCC1CCOC(C)(c1ccccc1)c1ccc(Cl)cc1 (stereo not drawn)	SW480 rereplic 7.1µM, KB-V1 cytotox inconclusive (no result: ELG1 repair inh)
COc1ccc(Cl)cc1NC(=O)CN1Cc2ccccc2C1=O	KB-V1 cytotox 5.17µM, KB-3-1 cytotox inconclusive (no result: SW480 rereplic, ELG1 repair inh, MCF10A rereplic)
CCn1c(CNc2ccc(F)cc2)nnc1SCC#N	none
Cc1ccccc1-c1nnc(SCC(=O)N2CCCC2)o1	ELG1 repair inh inconclusive
Cc1cc2c(cc1S(=O)(=O)N1CCN(c3ccccc3F)CC1)OCC(=O)N2	none
CCCc1cc(C(=O)N2CCCC(C(=O)c3cc(C)c(OC)c(C)c3)C2)n(C)n1 (stereo not drawn)	KB-V1 cytotox inconclusive, ELG1 repair inh 8.2µM, MCF10A rereplic inconclusive
c1ccc(CN2CCN(c3nc(NCc4ccco4)c4ccccc4n3)CC2)cc1	SW480 rereplic inconclusive, KB-V1 cytotox 3.7µM, ELG1 repair inh inconclusive, MCF10A rereplic inconclusive, KB-3-1 cytotox inconclusive
O=C1/C(=C/c2cccc([N+](=O)[O-])c2)CSc2ccc(Cl)cc21	none
CCN(CC)S(=O)(=O)c1ccc2[nH]c(=O)cc(C(=O)Nc3ccc(C)c(S(=O)(=O)N(CC)CC)c3)c2c1	ELG1 repair inh 18µM
